Assay outcomes: PubChem BioAssay, Sanford-Burnham Center for Chemical Genomics
NadD inh: blocks S. aureus nicotinate mononucleotide adenylyltransferase; inhibition, % at 20 µM; actives 0.78% (n = 360,000); purified NadD enzyme, colorimetric absorbance read-out; in the data active = inhibition above about 26%
Neddyl block: blocks human cullin neddylation. P61081+Q13564. inhibition, % at 25 µM. TR-FRET cullin neddylation, biochemical. actives 0.58% (n = 360,000); in the data active = inhibition above about 36%
Target sequence (P61081 whole entry, looked up): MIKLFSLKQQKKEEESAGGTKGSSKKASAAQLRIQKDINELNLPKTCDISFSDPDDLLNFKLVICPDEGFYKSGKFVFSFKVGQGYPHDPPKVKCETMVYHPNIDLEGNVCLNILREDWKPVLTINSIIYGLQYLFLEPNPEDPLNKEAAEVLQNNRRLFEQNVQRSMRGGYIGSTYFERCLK
Target sequence (Q13564 whole entry, looked up): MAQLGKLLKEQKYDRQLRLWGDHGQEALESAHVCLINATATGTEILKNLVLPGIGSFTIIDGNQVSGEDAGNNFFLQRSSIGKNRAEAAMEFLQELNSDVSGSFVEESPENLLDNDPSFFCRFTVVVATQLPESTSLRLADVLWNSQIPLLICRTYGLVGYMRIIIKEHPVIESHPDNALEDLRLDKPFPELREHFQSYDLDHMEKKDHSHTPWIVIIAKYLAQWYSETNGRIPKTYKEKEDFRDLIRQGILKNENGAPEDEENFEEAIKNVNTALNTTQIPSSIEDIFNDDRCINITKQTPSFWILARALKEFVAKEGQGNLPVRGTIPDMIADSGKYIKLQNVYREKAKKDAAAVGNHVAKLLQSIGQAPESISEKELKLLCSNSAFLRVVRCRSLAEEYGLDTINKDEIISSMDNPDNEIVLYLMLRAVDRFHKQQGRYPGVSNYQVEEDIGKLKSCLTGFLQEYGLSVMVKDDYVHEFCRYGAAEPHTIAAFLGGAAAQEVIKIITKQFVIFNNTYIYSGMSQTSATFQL
NPR2 activator: GC-B (human) receptor activation. P20594. HEK293-GC-B cells, CNP EC30, cGMP TR-FRET; 0% at EC30 CNP, 100% saturating CNP. activation, % at 10 µM. actives 0.11% (n = 370,000). AID 1920062;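 active = activation at 10 µM reaching about 35% in either raw or pattern-adjusted values, limit read from the data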
GC-A act: GC-A (human) enzyme activation; HEK293 GC-A cells, cGMP TR-FRET, EC30 ANP; 0% at EC30 ANP, 100% saturating ANP; activation, % at 10 µM; actives 0.14% (n = 370,000); AID 1671463; in the data active = activation above about 40%
Neddyl conf: confirmation of human cullin neddylation inhibitors; shares compounds with Neddyl block; TR-FRET cullin neddylation biochemical assay; actives 13% (n = 1,800); calls only at 25 µM; in the data active = inhibition above about 40%;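 also: neddylation substrate is the cullin 1 ring ligase complex with SKP2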
Large screens that a line does not name were inactive (follow-up assays come after a bar, where shown). Hits are enriched below; roughly 1.5% of the tested compounds scored in any of these assays.

CC1=C(C#N)C(c2ccc(O)cc2)C2=C(CCCC2=O)N1 (configuration not stated)	Neddyl block 44 | Neddyl conf inactive
CCOC(=O)CCCCCC(=O)Nc1ccc2c(c1)C(=O)N([C@H](C)CO)C[C@@H](C)[C@@H](CN(C)S(=O)(=O)c1ccc(C)cc1)OCCCC[C@H](C)O2	none (no result: NadD inh, Neddyl block)
COC(=O)[C@]12C[C@H](CC(=O)NCc3cccc(C(F)(F)F)c3)C(=O)N(Cc3ccccc3)C1=C[C@H](C1CCCC1)O[C@@H]2C	none (no result: NadD inh, Neddyl block)
CC(C)C(=O)NC(c1cccs1)c1cc([N+](=O)[O-])c2cccnc2c1O (configuration not stated)	none (no result: NPR2 activator, GC-A act)
COC(=O)[C@]12C[C@H](CC(=O)NCCCCc3ccccc3)C(=O)N(Cc3ccco3)C1=C[C@H](C(C)(C)C)O[C@@H]2C	none (no result: NadD inh, Neddyl block)
CCCS(=O)(=O)Nc1c(C(=O)O)[nH]c2ccc(OC)cc12	none (not shown: Neddyl block)
O=C(NC1=N[C@@]2(C=C3CCCCC3n3c(=O)n(-c4ccccc4)c(=O)n32)[C@H](Cc2ccccc2)N1Cc1ccccc1)c1ccccc1 (some centres not stated)	none (no result: NadD inh, Neddyl block)
COc1ccccc1CNS(=O)(=O)c1c(C)nc2scc(C)n2c1=O	none
Cc1nc2scc(C)n2c(=O)c1S(=O)(=O)NCc1ccccc1Cl	Neddyl block 41 | Neddyl conf inactive
Cc1nnc(SCc2cc(=O)oc3cc(O)ccc23)n1Cc1ccccc1	Neddyl block 54 | Neddyl conf inactive
CCC(NC(=O)C1CCCN(c2ncccn2)C1)c1ccccc1 (configuration not stated)	none (no result: NadD inh, Neddyl block)
COc1cccc(C2CC(c3cccs3)=NN2C(=O)CSc2nc3c(cnn3-c3ccc(F)cc3)c(=O)[nH]2)c1OC (configuration not stated)	NadD inh 39 (not shown: Neddyl block, NPR2 activator, GC-A act)
Cc1ccc(NC(=O)c2nc(S(=O)(=O)Cc3ccccc3)ncc2Cl)cc1	none
Nc1nn2c(-c3ccccc3)cc(=O)[nH]c2c1N=Nc1ccc(Br)cc1	NadD inh 77
O=C1NN(c2cccc(Br)c2)C(=O)/C1=C/c1ccc(-c2cc([N+](=O)[O-])ccc2O)o1	NadD inh 70 (no result: NPR2 activator, GC-A act)
CCOc1ccc(C2=Nc3ccccc3C(c3ccc(N4CCOCC4)cc3)=NN2)cc1	Neddyl block 40 | Neddyl conf inactive
O=C(NCCN1CCC(Cc2ccccc2)CC1)C1CCCN(S(=O)(=O)c2ccc(Cl)s2)C1 (configuration not stated)	none (no result: NadD inh, Neddyl block)
COc1ccc(-c2csc(N3CCN(c4cc5c(cc4Cl)nc(-c4ccncc4)n5CCOCCO)CC3)n2)cc1	Neddyl block 42 | Neddyl conf inactive
COc1ccc(-c2ccc(CCC(=O)O)o2)cc1	none
Cc1ccccc1C(=O)NC1CCCCN(Cc2cccc(F)c2)C1=O (configuration not stated)	none (no result: NadD inh, Neddyl block)
CCOc1ccc(C(Nc2cccnc2)c2cc(Cl)c3cccnc3c2O)cc1 (configuration not stated)	none
N#Cc1ccc(NC(=O)OC2CCC23CCC(c2ccccc2)CC3)cc1 (configuration not stated)	none (no result: NadD inh, Neddyl block)
COc1ccc(N2CCN(C(=O)c3ccc4c(c3)NC(=O)C(CSCc3ccccc3F)N4)CC2)cc1 (configuration not stated)	NadD inh 56
O=C(Nc1ccc(-n2cnnn2)cc1)c1cn2ccccc2n1	Neddyl block 52 | Neddyl conf inactive
COC(=O)Cn1c(CCC(=O)O)ccc1-c1ccccc1	Neddyl block 43 | Neddyl conf inactive
O=C(Nc1ccc(Cl)c(Cl)c1)C1CCCN(c2nnc(-n3cccc3)s2)C1 (configuration not stated)	none (no result: NadD inh, Neddyl block)
CSc1ccc(/C=N/NC(=O)c2sccc2C)cc1	Neddyl block 38 | Neddyl conf inactive
CC(=O)Nc1cccc(-c2cc(C(C)=O)c3n(c2=O)CCC3)c1	none (no result: NadD inh, Neddyl block)
CC(=O)c1ccc(-c2cccc(-c3nc4ccccn4c3NC3CCCCC3)c2)cc1	Neddyl block 26 | Neddyl conf inactive
CSc1nc(N)c2c3c(sc2n1)CN(C)CC3	Neddyl block 41 | Neddyl conf inactive
COc1cccc(/C=N/Nc2ncc(C)c(=O)[nH]2)c1OC	Neddyl block 40 | Neddyl conf inactive
Cc1cccc(NC(=O)CN2C(=O)N/C(=C/c3cc(C)n(-c4ccncc4)c3C)C2=O)c1	none
COc1ccc(-c2csc(NCCc3nc4cc(Cl)c(N5CCCCC5)cc4n3CCOCCO)n2)cc1	none
O=C(c1cnn2c(C(F)F)cc(-c3ccccc3)nc12)N1CCOCC1	Neddyl block 41 | Neddyl conf inactive
O=S1(=O)N=C(Oc2cccc3ccccc23)c2ccccc21	Neddyl block 42 | Neddyl conf inactive
COc1cccc(/C=N/Nc2ncnc3c2[nH]c2ccc(C)cc23)c1OC	Neddyl block 81 | Neddyl conf inactive
S=C(c1ccc(-c2cc(Cl)ccc2Cl)o1)N1CCOCC1	NPR2 activator 43
Cc1cc(C)nc(NC(=NCCc2c[nH]c3ccccc23)NC(=O)c2ccco2)n1	none
CCOC(=O)CNC(=O)c1sc(NC(=O)c2ccccc2F)nc1C	Neddyl block 44 | Neddyl conf active
CCOC(=O)C1=C(C)N=c2s/c(=C\c3ccc(OCC(=O)O)cc3)c(=O)n2C1c1ccc(Cl)cc1 (configuration not stated)	none
